Bioassay records from PubChem BioAssay.
TRHR PAM: qHTS for Small Molecule Agonists and Allosteric Enhancers of Human TRH Receptor: Primary Screen for Enhancers | Thyrotropin-releasing hormone receptor (Homo sapiens), P34981 | TRHR cells, fluo-8 calcium fluorescence, EC20 TRH enhancement | enhancement, % at 2 µM | 360,000 compounds, 0.66% hits | AID 493056, 2011; in the data active = enhancement above about 30%; note: 0% is about no effect
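Enhancer read-out: after compound pinning and an initial kinetic agonist-mode read, an EC20 of TRH (10 nM final) was injected and fluo-8 calcium signal (Ex 480/Em 530) followed at 1 s/cycle for 100 cycles in TRHR-expressing cells.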
D1 potentiator: Potentiators of Human D1 Dopamine Receptor: qHTS; HEK293 TREx D1 cells, calcium flux, dopamine EC20 potentiation; 360,000 compounds, 0.036% hits; D(1A) dopamine receptor (Homo sapiens), P21728; potentiation, % at 10 µM; in the data active = potentiation above about 30%; note: 0% is about no effect
Target sequence (P21728 whole entry, looked up): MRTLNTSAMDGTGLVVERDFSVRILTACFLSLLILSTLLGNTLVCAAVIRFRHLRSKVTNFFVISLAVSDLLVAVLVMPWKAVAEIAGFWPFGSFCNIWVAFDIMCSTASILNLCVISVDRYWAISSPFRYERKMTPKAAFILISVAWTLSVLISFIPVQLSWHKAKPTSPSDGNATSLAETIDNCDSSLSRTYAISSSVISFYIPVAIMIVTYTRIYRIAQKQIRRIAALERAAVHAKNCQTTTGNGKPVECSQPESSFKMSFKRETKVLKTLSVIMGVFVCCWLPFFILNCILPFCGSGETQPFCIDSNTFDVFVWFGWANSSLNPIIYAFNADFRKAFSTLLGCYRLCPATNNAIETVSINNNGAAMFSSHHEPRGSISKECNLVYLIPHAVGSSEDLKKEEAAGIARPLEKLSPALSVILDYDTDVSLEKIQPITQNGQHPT
D1 ag: Allosteric Agonists of the Human D1 Dopamine Receptor: qHTS | D(1A) dopamine receptor (Homo sapiens), P21728 | HEK293 T-REx D1 cells, calcium flux, agonist mode | activation, % at 2 µM | 360,000 compounds, 1% hits; note: 0% is about no effect
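Agonism was scored from calcium flux recorded over 180 s (1 read/s) after pintool compound addition, following a 10-cycle baseline. Cells were inducible force-coupled HEK293 TREx D1, plated overnight at 30 C and loaded with no-wash calcium dye.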
D1 antag: Antagonist of Human D 1 Dopamine Receptor: qHTS. HEK293 TREx D1 cells, calcium flux, dopamine EC80; active compounds read low. activity change, negative = inhibition, % at 10 µM. 360,000 compounds, 3.2% hits. D(1A) dopamine receptor (Homo sapiens), P21728; in the data active = activity change below about -30%; note: % is set by controls: 0 for no effect and ±100 for the full control effect
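Inducible Hek293 Trex D1 cells (tetracycline, overnight, 30 C). Calcium dye 30–90 min RT. Antagonist mode: EC80 dopamine added after 180 s compound read.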
TRHR agonist: qHTS for Small Molecule Agonists and Allosteric Enhancers of Human TRH Receptor: Primary Screen for Agonists; TRHR cells, calcium flux fluo-8, FDSS agonist mode; 360,000 compounds, 0.18% hits; activation, % at 2 µM; Thyrotropin-releasing hormone receptor (Homo sapiens), P34981; note: 0% is about no effect
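Steps: seed TRHR cells overnight; add fluo-8 no-wash Ca dye, RT 30 min–1.5 h; record 10 s baseline; pin-transfer compounds; monitor fluorescence 1 cycle/s for the agonist window. Calcium increases flag candidate agonists.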
* hit, by the source's call. Hits are enriched below; roughly 4.6% of the tested compounds scored in any of these assays. Cut-off read from the data, not from the text of the source, unless noted: active = activation above about 30%; inactive = the rest.

`COC(=O)c1ccc(CSCc2ccc(C#N)cc2)cc1` gave TRHR PAM -11, D1 potentiator -12, D1 ag 8, D1 antag -35* and TRHR agonist -1.
For COC(=O)CSc1nc2sc3c(c2c(=O)n1Cc1ccccc1)CCC(C(C)(C)C)C3 (stereo not given) the results were TRHR PAM 8, D1 potentiator -1, D1 ag 1, D1 antag 5 and TRHR agonist 0.
`Cc1cccc(OCC(=O)Nc2ccc3c(c2)nc(CCN2CCN(c4ccccn4)CC2)n3C)c1` gave TRHR PAM -6, D1 potentiator -8, D1 ag 10, D1 antag -31* and TRHR agonist -1.
Cc1cc(Cl)c(S(=O)(=O)Nc2ccc3c(c2)OCO3)cc1OCC(N)=O was read as TRHR PAM 11, D1 potentiator -4, D1 ag 3, D1 antag -34* and TRHR agonist 1.
For O=C(NCCCN1CCN(c2ccc(F)cc2)CC1)c1ccc2nc(CCc3ccccc3)oc2c1 the results were TRHR PAM 2, D1 potentiator -5, D1 ag 15, D1 antag -3 and TRHR agonist 0.
`Cc1ccc2c(c1)C1CN(C)CCC1N2C(=O)COc1ccc(N(C)S(=O)(=O)c2cccs2)cc1` (stereo not given) gave TRHR PAM 3, D1 potentiator -14, D1 ag 13, D1 antag -36* and TRHR agonist 1.
Screening CC(=O)c1ccc(OCc2cc(C(=O)N3CCOCC3)no2)cc1 returned TRHR PAM -2, D1 potentiator 2, D1 ag 4, D1 antag 3 and TRHR agonist 0.
Screening Cc1cccc(OCC(O)Cn2c(NCCCOC(C)C)nc3c2c(=O)[nH]c(=O)n3C)c1 (stereo not given) returned TRHR PAM 12, D1 potentiator 4, D1 ag 1, D1 antag 4 and TRHR agonist 0.
For O=C(O)C1CCN(C(=O)c2csc(-c3ccc4c(c3)CCO4)n2)CC1 the results were TRHR PAM -2, D1 potentiator 1, D1 ag 3, D1 antag -34* and TRHR agonist -1.
For COc1ccc(NC(=S)Nc2ccc3snnc3c2)cc1 the results were TRHR PAM -8, D1 potentiator -5, D1 ag 4, D1 antag -13 and TRHR agonist 0.
`C=CCc1ccccc1OCC(O)CNC(C)C` (stereo not given) gave TRHR PAM 3, D1 potentiator -5, D1 ag 4, D1 antag -36* and TRHR agonist 1.
For O=C1C2C3CCCC3=C3CCCC3C2C(=O)N1c1ccc(F)cc1 (stereo not given) the results were TRHR PAM -4, D1 potentiator -6, D1 ag 1, D1 antag -2 and TRHR agonist 1.
Screening CCCC(=O)Nc1nn(C)c2nc3cc(C)ccc3cc12 returned TRHR PAM -8, D1 potentiator 1, D1 ag 0, D1 antag 0 and TRHR agonist 0.
CCn1nc(C)c(CNC(=O)c2ccc(OC3CCN(Cc4ccccn4)CC3)cc2)c1C was read as TRHR PAM 3, D1 potentiator -6, D1 ag 5, D1 antag -34* and TRHR agonist 1.
Screening CN(C)CCN(Cc1ccco1)C(=O)c1oc2ccccc2c1NC(=O)c1ccccc1 returned TRHR PAM -4, D1 potentiator -5, D1 ag 9, D1 antag -42* and TRHR agonist 1.
COc1ccc2[nH]c(C(=O)N3CCN(c4ccccc4F)CC3)c(C)c2c1 was read as TRHR PAM 12, D1 potentiator 3, D1 ag 6, D1 antag 9 and TRHR agonist 0.
`O=C(NCCCNC1CCCCC1)c1ccc(/C=N/O)nc1` gave TRHR PAM 5, D1 potentiator 0, D1 ag 2, D1 antag 13 and TRHR agonist 1.
COc1cccc(N2CCN(c3ccc(N4C(=O)CCC4=O)cc3[N+](=O)[O-])CC2)c1 was read as TRHR PAM -6, D1 potentiator -4, D1 ag 17, D1 antag -25 and TRHR agonist 0.
Screening CCn1c(SCC(=O)N(C)c2ccccc2)nc2c([nH]c3ccccc32)c1=O returned TRHR PAM -1, D1 potentiator -6, D1 ag 1, D1 antag -37* and TRHR agonist -2.
Screening C/C(=N/NC(=O)c1ccncc1)c1cc2ccc(O)cc2oc1=O returned TRHR PAM 5, D1 potentiator -2, D1 ag 41*, D1 antag -7 and TRHR agonist 24.
For CCn1c(=O)c(-[n+]2ccccc2)c(O)c2ccccc21 the results were TRHR PAM -3, D1 potentiator 2, D1 ag 2, D1 antag -35* and TRHR agonist -1.
For Cc1ccc(NS(=O)(=O)c2ccc(C(=O)NCC(c3ccco3)N3CCCCC3)cc2)cc1 (stereo not given) the results were TRHR PAM 7, D1 potentiator -3, D1 ag 39*, D1 antag -1 and TRHR agonist 4.
For COc1ccc(Br)c(/C=N/NC(=O)COc2ccc(-c3ccccc3)cc2)c1 the results were TRHR PAM 8, D1 potentiator 14, D1 ag 8, D1 antag -4 and TRHR agonist 0.
Screening Cc1ccc(-c2nc(Nc3ccc(O)cc3)c3ccccc3n2)cc1 returned TRHR PAM 2, D1 potentiator -6, D1 ag 0, D1 antag -23 and TRHR agonist 2.
`Cc1cc(NC(=O)Nc2cccc([N+](=O)[O-])c2)no1` gave TRHR PAM -2, D1 potentiator -1, D1 ag 10, D1 antag 5 and TRHR agonist 0.
Cc1ccc(C(C)n2cc(C(=O)NCc3ccccn3)nn2)cc1 (stereo not given) was read as TRHR PAM 0, D1 potentiator -6, D1 ag 33*, D1 antag 15 and TRHR agonist 4.
Screening O=C(Cn1c(=O)c2ccccc2n(CC(=O)Nc2ccc(F)cc2F)c1=O)NCCc1ccccc1 returned TRHR PAM 0, D1 potentiator 3, D1 ag 9, D1 antag -3 and TRHR agonist 3.
Screening COc1ccc(-c2nn(CCC(=O)O)cc2/C=C2\SC(N)=NC2=O)cc1OC returned TRHR PAM -3, D1 potentiator -4, D1 ag 1, D1 antag 0 and TRHR agonist 0.
For O=[N+]([O-])c1cccc(S(=O)(=O)N2CCC(c3nc(-c4ccncc4)no3)CC2)c1 the results were TRHR PAM -8, D1 potentiator -5, D1 ag 4, D1 antag -11 and TRHR agonist 1.
